Experimental findings from the supplement of paper PMC10849652 are described below.

Targets with a hit are over-represented here; the source holds about 7,900 in all. About 0.6% of all pairs of compound and target were hits.

Sequence of UniProt O95372 (O95372 whole entry, looked up): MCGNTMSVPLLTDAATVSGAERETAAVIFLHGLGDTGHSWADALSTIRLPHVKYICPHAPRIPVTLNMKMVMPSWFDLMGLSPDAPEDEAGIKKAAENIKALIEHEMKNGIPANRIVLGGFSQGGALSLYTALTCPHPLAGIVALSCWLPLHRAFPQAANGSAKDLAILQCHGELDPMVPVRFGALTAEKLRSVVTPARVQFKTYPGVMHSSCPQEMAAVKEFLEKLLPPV
Sequence of UniProt Q9H6V9 (Q9H6V9 whole entry, looked up): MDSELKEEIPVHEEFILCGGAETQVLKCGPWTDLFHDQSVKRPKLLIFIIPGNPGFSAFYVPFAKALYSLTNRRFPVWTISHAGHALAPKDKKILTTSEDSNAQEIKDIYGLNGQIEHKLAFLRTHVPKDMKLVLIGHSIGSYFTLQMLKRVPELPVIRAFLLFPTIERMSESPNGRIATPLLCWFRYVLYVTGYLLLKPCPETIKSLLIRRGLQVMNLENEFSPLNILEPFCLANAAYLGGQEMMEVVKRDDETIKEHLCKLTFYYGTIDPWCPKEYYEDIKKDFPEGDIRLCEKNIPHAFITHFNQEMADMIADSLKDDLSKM
Sequence of UniProt P22692 (P22692 whole entry, looked up): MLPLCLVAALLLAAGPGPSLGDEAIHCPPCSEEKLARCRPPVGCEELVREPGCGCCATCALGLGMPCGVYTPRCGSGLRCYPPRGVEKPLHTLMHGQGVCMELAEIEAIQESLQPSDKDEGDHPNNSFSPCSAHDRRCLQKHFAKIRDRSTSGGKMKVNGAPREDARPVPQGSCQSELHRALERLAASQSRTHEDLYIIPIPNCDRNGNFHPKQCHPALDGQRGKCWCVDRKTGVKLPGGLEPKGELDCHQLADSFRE
Sequence of UniProt Q12906 (Q12906 whole entry, looked up): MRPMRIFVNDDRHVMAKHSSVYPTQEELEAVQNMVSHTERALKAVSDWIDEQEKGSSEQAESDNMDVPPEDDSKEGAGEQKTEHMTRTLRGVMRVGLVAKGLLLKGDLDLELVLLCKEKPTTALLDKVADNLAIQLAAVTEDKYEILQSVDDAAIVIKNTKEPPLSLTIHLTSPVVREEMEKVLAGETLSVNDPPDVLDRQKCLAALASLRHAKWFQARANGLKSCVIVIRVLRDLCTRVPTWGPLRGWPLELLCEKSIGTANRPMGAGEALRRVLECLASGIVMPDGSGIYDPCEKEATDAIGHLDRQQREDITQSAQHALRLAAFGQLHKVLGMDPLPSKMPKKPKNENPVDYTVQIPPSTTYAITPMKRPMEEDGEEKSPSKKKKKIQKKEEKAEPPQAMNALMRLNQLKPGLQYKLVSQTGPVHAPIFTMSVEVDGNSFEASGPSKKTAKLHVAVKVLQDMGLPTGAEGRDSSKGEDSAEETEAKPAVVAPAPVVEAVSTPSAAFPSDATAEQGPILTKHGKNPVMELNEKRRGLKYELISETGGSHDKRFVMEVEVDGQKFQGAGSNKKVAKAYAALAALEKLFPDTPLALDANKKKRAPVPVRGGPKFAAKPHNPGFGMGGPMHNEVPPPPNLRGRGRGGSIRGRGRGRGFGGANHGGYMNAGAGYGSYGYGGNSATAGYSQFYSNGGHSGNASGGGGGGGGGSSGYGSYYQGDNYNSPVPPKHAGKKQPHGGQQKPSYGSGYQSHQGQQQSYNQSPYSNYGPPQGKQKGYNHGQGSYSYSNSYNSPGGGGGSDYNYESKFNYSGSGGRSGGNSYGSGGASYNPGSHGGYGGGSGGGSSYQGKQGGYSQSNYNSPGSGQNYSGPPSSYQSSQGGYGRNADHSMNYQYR
Sequence of UniProt Q8NC56 (Q8NC56 whole entry, looked up): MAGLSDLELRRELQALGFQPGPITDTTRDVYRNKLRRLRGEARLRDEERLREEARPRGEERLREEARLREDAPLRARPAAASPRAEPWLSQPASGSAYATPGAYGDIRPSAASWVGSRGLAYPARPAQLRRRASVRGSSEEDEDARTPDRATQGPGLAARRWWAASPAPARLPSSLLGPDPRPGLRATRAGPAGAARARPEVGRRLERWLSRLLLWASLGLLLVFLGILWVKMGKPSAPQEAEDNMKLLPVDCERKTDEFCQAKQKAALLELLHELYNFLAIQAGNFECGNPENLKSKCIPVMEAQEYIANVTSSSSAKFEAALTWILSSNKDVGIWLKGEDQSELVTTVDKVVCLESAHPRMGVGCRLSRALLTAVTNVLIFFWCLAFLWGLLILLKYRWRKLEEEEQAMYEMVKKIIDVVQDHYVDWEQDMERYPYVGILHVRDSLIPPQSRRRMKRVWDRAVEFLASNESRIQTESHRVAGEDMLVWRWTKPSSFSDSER
Sequence of UniProt Q9NQ29 (Q9NQ29 whole entry, looked up): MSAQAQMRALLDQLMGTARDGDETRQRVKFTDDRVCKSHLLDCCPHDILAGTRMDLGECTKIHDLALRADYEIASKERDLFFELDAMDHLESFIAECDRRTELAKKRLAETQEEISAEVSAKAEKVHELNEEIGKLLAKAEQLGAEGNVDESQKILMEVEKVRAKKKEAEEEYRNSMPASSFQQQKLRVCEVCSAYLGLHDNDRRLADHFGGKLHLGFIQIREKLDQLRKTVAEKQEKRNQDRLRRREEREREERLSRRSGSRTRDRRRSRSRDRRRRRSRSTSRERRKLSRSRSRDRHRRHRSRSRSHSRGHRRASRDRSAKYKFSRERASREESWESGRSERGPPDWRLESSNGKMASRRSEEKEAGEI
Sequence of UniProt Q9HCC0 (Q9HCC0 whole entry, looked up): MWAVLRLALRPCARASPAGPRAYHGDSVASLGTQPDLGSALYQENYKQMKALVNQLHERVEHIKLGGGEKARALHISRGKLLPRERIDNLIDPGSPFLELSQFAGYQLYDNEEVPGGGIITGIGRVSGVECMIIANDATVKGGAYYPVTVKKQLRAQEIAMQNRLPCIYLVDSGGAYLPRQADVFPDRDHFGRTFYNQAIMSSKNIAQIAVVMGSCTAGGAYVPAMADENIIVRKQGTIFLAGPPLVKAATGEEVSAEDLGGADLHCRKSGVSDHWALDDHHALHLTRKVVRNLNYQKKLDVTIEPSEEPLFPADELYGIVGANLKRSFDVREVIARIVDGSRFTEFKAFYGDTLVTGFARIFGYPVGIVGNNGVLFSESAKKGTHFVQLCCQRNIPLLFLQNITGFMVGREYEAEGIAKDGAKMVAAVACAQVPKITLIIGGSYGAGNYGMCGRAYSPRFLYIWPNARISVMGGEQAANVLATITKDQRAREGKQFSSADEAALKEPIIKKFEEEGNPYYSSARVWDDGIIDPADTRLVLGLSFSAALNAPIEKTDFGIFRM
Sequence of UniProt Q92615 (Q92615 whole entry, looked up): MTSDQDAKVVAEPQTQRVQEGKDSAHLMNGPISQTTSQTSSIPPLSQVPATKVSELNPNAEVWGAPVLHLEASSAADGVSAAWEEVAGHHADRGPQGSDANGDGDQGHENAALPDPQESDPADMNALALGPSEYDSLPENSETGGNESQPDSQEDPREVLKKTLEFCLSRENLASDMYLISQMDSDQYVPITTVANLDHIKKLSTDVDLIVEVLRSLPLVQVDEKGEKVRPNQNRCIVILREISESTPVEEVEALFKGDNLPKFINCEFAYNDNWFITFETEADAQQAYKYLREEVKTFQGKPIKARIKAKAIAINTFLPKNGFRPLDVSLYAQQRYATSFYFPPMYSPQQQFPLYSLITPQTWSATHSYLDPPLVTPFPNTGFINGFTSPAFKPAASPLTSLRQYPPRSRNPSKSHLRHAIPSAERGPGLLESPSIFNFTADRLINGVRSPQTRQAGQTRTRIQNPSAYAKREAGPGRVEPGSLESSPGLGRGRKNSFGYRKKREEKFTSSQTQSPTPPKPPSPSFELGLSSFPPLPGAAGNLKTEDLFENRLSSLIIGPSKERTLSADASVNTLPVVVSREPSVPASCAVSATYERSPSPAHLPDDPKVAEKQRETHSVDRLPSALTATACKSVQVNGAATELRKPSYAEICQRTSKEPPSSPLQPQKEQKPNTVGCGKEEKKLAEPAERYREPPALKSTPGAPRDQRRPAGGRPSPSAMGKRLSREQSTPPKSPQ
Sequence of UniProt P32019 (P32019 whole entry, looked up): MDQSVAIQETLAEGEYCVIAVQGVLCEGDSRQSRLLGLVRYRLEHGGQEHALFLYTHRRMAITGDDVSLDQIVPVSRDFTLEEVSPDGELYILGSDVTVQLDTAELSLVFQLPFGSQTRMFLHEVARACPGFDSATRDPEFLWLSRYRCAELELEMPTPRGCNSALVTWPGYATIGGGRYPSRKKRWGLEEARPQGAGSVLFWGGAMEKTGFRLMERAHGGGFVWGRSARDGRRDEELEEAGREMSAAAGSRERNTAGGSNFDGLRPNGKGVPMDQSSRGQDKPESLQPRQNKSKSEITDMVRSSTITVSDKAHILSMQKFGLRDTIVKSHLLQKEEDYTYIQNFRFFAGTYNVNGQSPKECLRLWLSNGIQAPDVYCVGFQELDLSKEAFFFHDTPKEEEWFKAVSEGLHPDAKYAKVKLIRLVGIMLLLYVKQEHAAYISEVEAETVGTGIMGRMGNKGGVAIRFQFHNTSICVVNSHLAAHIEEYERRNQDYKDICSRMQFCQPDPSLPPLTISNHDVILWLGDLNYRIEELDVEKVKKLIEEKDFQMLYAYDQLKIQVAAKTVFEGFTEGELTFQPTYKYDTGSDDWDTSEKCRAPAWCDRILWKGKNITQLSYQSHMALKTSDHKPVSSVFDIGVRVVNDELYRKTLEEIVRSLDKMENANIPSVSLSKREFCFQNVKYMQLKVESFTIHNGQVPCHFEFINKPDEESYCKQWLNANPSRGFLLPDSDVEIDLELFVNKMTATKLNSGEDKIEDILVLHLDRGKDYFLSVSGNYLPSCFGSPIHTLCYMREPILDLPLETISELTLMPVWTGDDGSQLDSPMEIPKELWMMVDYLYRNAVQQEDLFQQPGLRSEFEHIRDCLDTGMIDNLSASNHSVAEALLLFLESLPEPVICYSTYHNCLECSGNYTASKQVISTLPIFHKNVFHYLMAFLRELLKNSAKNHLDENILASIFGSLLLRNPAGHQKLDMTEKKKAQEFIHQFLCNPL
Sequence of UniProt P14174 (P14174 whole entry, looked up): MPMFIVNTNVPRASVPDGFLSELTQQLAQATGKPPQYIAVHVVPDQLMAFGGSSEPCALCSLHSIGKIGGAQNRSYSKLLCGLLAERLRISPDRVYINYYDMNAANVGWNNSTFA

Compound in this assay: Cn1cncc1[C@@](N)(c1ccc(Cl)cc1)c1ccc2c(c1)c(-c1cccc(Cl)c1)cc(=O)n2C [tipifarnib]
The assay is described as follows: log2 fold change, soluble protein after heating vs DMSO (PISA); higher = thermal stabilisation; K562 cells, 10 uM, 30 min; active = over 0.2 and 3.5 SD of the protein, either way, in both replicates (recomputed). In a few lines: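 Values are thermal stability changes relative to control samples and are taken from duplicates. They are stated as log2 fold changes. Before quantification by TMTpro 16plex LC-MS/MS with equalised channel sums, K562 cells at 2×10^6 cells/mL were treated with 10 μM compound for 30 min, heated in aliquots for 3 min across 48°C-58°C, pooled, extracted in PBS with 0.5% NP-40 at 4°C, and centrifuged at 21,000xg for 90 min to give the soluble supernatant.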
On to MIEF1 (UniProt Q9NQG6), for which the log2 fold change is -0.039 (inactive). Turning to LDAH isoform 2 (UniProt Q9H6V9), the log2 fold change was 0.076 (inactive). With MAPKAPK2 (UniProt P49137) the figure was -0.022 (inactive); with LIAS (UniProt O43766), 0.098 (inactive). With MFSD5 isoform 2 (UniProt Q6N075) the figure was 0.141 (inactive); with LARP4B (UniProt Q92615), -0.008 (inactive).

As for LAMP2 (UniProt P13473), the log2 fold change is 0.14 (inactive). MAGEC2 (UniProt Q9UBF1): the log2 fold change is -0.02 (inactive). With IGFBP4 (UniProt P22692) the figure was 0.033 (inactive); with ILF3 isoform 7 (UniProt Q12906), 0.057 (inactive). LTV1 (UniProt Q96GA3): the log2 fold change is 0.064 (inactive). With MICU2 (UniProt Q8IYU8) the figure was 0.022 (inactive); with MCUR1 (UniProt Q96AQ8), -0.028 (inactive); with KDM1A isoform 2 (UniProt O60341), -0.108 (inactive).

As for LEMD2 (UniProt Q8NC56), the log2 fold change is -0.045 (inactive).

Turning to LRRFIP1 (UniProt Q32MZ4), the log2 fold change was 0.016 (inactive).

For LPIN1 isoform 7 (UniProt Q14693), the log2 fold change was -0.019 (inactive). With MFN1 (UniProt Q8IWA4) the figure was 0.123 (inactive).

Turning to KIF1B isoform 4 (UniProt O60333), the log2 fold change was -0.004 (inactive). The value for MFGE8 (UniProt Q08431) was 0.033 (inactive); that for MCCC2 (UniProt Q9HCC0) was -0.005 (inactive). As to MICU1 isoform 3 (UniProt Q9BPX6), the log2 fold change was -0.019 (inactive). The value for LARP1 (UniProt Q6PKG0) was 0.047 (inactive); that for MEPCE (UniProt Q7L2J0) was 0.029 (inactive).

As for MAD2L1 (UniProt Q13257), the log2 fold change is -0.055 (inactive).

Turning to KCTD2 (UniProt Q14681), the log2 fold change was 0.308 (inactive).

On to LYPLA2 (UniProt O95372), for which the log2 fold change was -0.054 (inactive). The value for INPP5B (UniProt P32019) was 0.072 (inactive). The value for IPO11 isoform 2 (UniProt Q9UI26) was -0.132 (inactive); that for MARCKS (UniProt P29966) was -0.002 (inactive); that for KIF2C (UniProt Q99661) was -0.103 (inactive). With LPCAT3 (UniProt Q6P1A2) the figure was -0.216 (inactive). KTN1 (UniProt Q86UP2): the log2 fold change is -0.064 (inactive). Regarding MIF (UniProt P14174), the log2 fold change was -0.029 (inactive).

Consider LUC7L3 (UniProt O95232), for which the log2 fold change is 0.036 (inactive).

For LUC7L (UniProt Q9NQ29), the log2 fold change is 0.049 (inactive). The value for KPNA1 (UniProt P52294) was -0.088 (inactive); that for KSR1 (UniProt Q8IVT5) was -0.086 (inactive); that for MAP2K2 (UniProt P36507) was 0.015 (inactive).
